The results in this text go back to PubChem BioAssay AID492948 (National Center for Advancing Translational Sciences (NCATS), 2010).

Records with an inconclusive call do not appear. A number with no mark means an inactive call. The source made the active and inactive calls. Calls follow the shape of the dose curve; as a rule, active = well fitted activation curve with a large enough effect; inconclusive = small, poorly fitted or top-dose-only effect; inactive = no such curve, though single readings can be large or run the other way.
Potency is read from the fitted curve at half-maximal effect.

A short description of this experiment: qHTS Assay for Agonists of the Relaxin Receptor RXFP1: V1B Hit Validation.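 Also: counter-screen in HEK293 cells expressing V1B rather than RXFP1 for selectivity; nearly all actives have a fitted effect of over 65% in size.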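 As to activation: cAMP accumulation with PDE4 inhibitor Ro 20-1724 present during compound exposure; 0% = buffer alone basal and 100% = 29 nM porcine relaxin.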 The conditions noted are these: HEK293 V1B cells, cAMP TR-FRET, 30 min; series mostly up to 115 µM; activation: at the top concentration. The essentials:
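cAMP accumulation, read by TR-FRET competition after lysis, in V1B-expressing HEK293 cells given compound for 30 min at 37C with Ro 20174 present. Responses scaled between buffer basal and 29 nM porcine relaxin; Hill-equation EC50.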
Consider `CCOP1(=O)OCC2OC(n3cnc4c(N)ncnc43)C(O)C2O1` (stereo unspecified), for which the Potency is 12.3 µM (active). Take `CN1C(=O)c2ccc(C(=O)Nc3ccc(Br)cn3)cc2C1=O`: the Potency is 21.8 µM (active). On to `O=C(Nc1ccccc1)c1ccccc1NC(=O)C1CCCCC1`, for which the “activation” value is -0.678% [at 127 µM]. With `Cc1ccnc(NS(=O)(=O)c2ccc(N3C(=O)c4ccccc4C3=O)cc2)n1`, the Potency is 14.9 µM (active). On the same count and under the same terms, under `CCN(CC)S(=O)(=O)c1ccc2c(c1)N(CC(=O)Nc1cccnc1Cl)C(=O)CO2` stands 17.3 µM (active). Take `CN(CC(=O)Nc1ccccc1Cl)C(=O)COC(=O)Cc1c(F)cccc1Cl`: the “activation” value is 3.14% [at 44.9 µM]. For the compound `CCN(CC)C(=O)c1cc(Cl)ccc1NC(=O)c1ccco1`, the “activation” value was 2.42% [at 127 µM]. With `Cn1c(=O)c2c(ncn2CC(=O)N/N=C/c2cn[nH]c2-c2ccc(F)cc2)n(C)c1=O`, the Potency is 21.8 µM (active). Take `O=C(CCc1nnc2ccc(N3CCC4(CC3)OCCO4)nn12)NCc1ccc(F)cc1`: the Potency was 38.9 µM (active).

Regarding `CC1CCCCN1C(=O)c1ccccc1NC(=O)c1ccco1` (stereo unspecified), the “activation” value was 4.49% [at 127 µM]. As to `CCc1nnc(NC(=O)CSc2nc(C)nc3c2c(=O)n(C)c(=O)n3C)s1`, the Potency is 9.74 µM (active). For the compound `Cc1cc(C)c(NC(=O)CS(=O)CC(=O)Nc2ccc(F)cc2F)c(C)c1` (stereo unspecified), the “activation” value is 3.65%. For `CC1CCCN(C(=O)COC(=O)CNC(=O)c2sc3ccccc3c2Cl)C1` (stereo unspecified), the Potency is 8.68 µM (active). Take `O=C(Nc1ccccc1C(=O)NCc1ccco1)c1ccco1`: the “activation” value was 4.18% [at 127 µM].

With `CCC1(C)Cc2c(sc3c2c2ncnn2c2nnc(SCC(=O)NCc4ccco4)n32)CO1` (stereo unspecified), the Potency was 13.8 µM (active). On the same count and under the same terms, under `COc1ccccc1CNS(=O)(=O)c1cc(CN2C(=O)c3cccnc3C2=O)ccc1OC` stands 27.5 µM (active).
